Results taken from the supplement of paper PMC7866885, “A novel bicyclic 2,4-diaminopyrimidine inhibitor of Streptococcus suis dihydrofolate reductase” (PeerJ, 2021).
± gives the standard deviation.

Tested on: Streptococcus suis P1/7
Assay: percent growth relative to DMSO control; higher = less growth inhibition
Conditions: 10 µM; incubation time 18 h
Protocol: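 CLSI broth microdilution: 5x10^4 CFU of Streptococcus suis (strain P1/7 or HE06) incubated with 10 µM Pathogen Box compound in cation-adjusted Mueller Hinton broth, 37 °C, 5% CO2, 18 h. Growth read as OD600 and expressed as percent of the DMSO-treated control (100%); mean ± SD of three independent experiments.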

Compound	percent growth [%]
CC(C)(C)n1nc(-c2ccccc2)c2c(N)ncnc21	84.5 ± 20
Clc1cccc(C(c2ccc(CN3CCNCC3)cc2)n2ccnc2)c1 (stereo not given)	76.7 ± 5.8
O=C(NCCN1CCCC1)c1cc(NCCCCN2CCC(F)(F)CC2)nc2ccc(Cl)cc12	79.3 ± 14
O=C(NC1CCCCC1)N1CCN(Cc2ccc3c(c2)OCO3)CC1	52.2 ± 38
O=C(Nc1cccnc1)c1c(O)c2cccc3c2n(c1=O)CC3	89.7 ± 27
Cc1[nH]c2cc(F)cc(F)c2c(=O)c1-c1ccc(Oc2ccc(OC(F)(F)F)cc2)cc1	88.9 ± 18
COc1cccc(NC(=O)c2c(NC(=O)c3cccnc3)sc3c2CCC3)c1	86.6 ± 15
Nc1ncnc2c1ncn2[C@@H]1O[C@H](COS(=O)(=O)NC(=O)c2ccccc2O)[C@@H](O)[C@H]1O	78.6 ± 9.8
FC(F)(F)c1ccc(N(c2cccnc2)C2CCN(c3ccc(C(F)(F)F)cn3)CC2)cc1	61.4 ± 12
CCN(CC)C(=O)N1CCN(C)CC1	91.1 ± 17
COc1cc(-c2cc(-c3ccc(S(C)(=O)=O)cc3)cnc2N)ccc1O	70.7 ± 22
NC(CC(=O)c1ccc(Cl)cc1Cl)C(Cl)(Cl)Cl (stereo not given)	23.2 ± 36
O=C(Nc1ccc(N2CCNCC2)nc1)c1oc(-c2ccccc2)nc1C(F)(F)F	63.6 ± 18
O=C(NC1=NCCS1)c1sc2cc(F)ccc2c1Cl	88.6 ± 14
Cc1nn(C(=O)Nc2cccc(C(F)(F)F)c2)c(C)c1Sc1ncccn1	-0.122 ± 0.21
O=C(Nc1ccc2c(c1)B(O)OC2)c1ccccc1C(F)(F)F	88 ± 14
COc1ccc2nc(C)cc(OCC(=O)NCc3ccccc3)c2c1	75.5 ± 9.7
Cc1cc2ccccc2n1CC(=O)N1CC(C(=O)N2CCCCC2)Oc2ccccc21 (stereo not given)	102 ± 19
COc1ccc(Oc2ccc([C@@H](C)N(C)c3ncc4c(N)nc(N)nc4n3)cc2)cc1	83.9 ± 75
Cc1ccc2nc(C)c(-c3ccn(Cc4ccccc4)n3)n2c1	62.9 ± 23

Compound	percent growth [%]
CCOc1ccccc1NC(C)C(=O)Nc1cc(C(F)(F)F)ccc1N1CCOCC1 (stereo not given)	109 ± 31
NS(=O)(=O)c1cccc(-c2ccc3ncc(N4CCOCC4)nc3c2)c1	71.6 ± 6.4
CCCS(=O)(=O)N1CCC(CO)(Cc2ccccc2C(F)(F)F)CC1	82.4 ± 27
COc1ccc(-c2nn(C(C)C)c3ncnc(N)c23)cc1OC	121 ± 74
CC(C)N=c1cc2n(-c3ccc(Cl)cc3)c3ccccc3nc-2cc1Nc1ccc(Cl)cc1	48.2 ± 42
CC(Oc1cccc(Cl)c1)C(=O)Nc1ccc2oc(-c3ccncc3)nc2c1 (stereo not given)	77.5 ± 2.9
Nc1ncc(-c2cn[nH]c2)cc1-c1nc2cc(Cl)cnc2[nH]1	74 ± 15
CCCCN(CCCC)c1c(C#N)cc(S(=O)(=O)Nc2ccccc2)cc1C#N	69.8 ± 27
O=C([C@@H](c1ccc(Cl)cc1)c1cccnc1)N1CCN(c2ccc(C(F)(F)F)cc2)CC1	75.6 ± 12
N=C(N)Nc1ccc(-c2ccc(-c3ccc(NC(=N)N)cc3Cl)o2)c(Cl)c1	23.2 ± 34
Cc1ccc2oc(-c3cc(NC(=O)Cc4ccccc4)ccc3Cl)nc2c1	78.5 ± 4
Cc1nc2ccccn2c1C(=O)NCc1ccc(Cl)cc1	133 ± 76
O=C(NCc1cc(Cl)cc(Cl)c1)c1c(C(F)(F)F)nc2ccccn12	60.6 ± 20
COc1ccc(-c2nnc3ccc(-c4cccc(C(C)C)c4)cn23)cc1OC	68 ± 20
CN1CCN(c2nccc3[nH]c(-c4cccc(F)c4)cc23)CC1	96 ± 26
Cc1ccc(C(=O)Nc2ccc(S(=O)(=O)O)c3cc(S(=O)(=O)O)cc(S(=O)(=O)O)c23)cc1NC(=O)c1cccc(NC(=O)Nc2cccc(C(=O)Nc3cc(C(=O)Nc4ccc(S(=O)(=O)O)c5cc(S(=O)(=O)O)cc(S(=O)(=O)O)c45)ccc3C)c2)c1	85.9 ± 15
CC(=O)NC[C@@H]1CN(c2ccc(N3CCOCC3)c(F)c2)C(=O)O1	3.05 ± 1.6
Cc1cc(NCCc2ccccc2)nc(NC(=N)Nc2ccc(Cl)cc2)n1	74.4 ± 13
O=C(C(Cc1c[nH]c2ccccc12)NS(=O)(=O)c1ccc(Cl)cc1)N1CCCCC1 (stereo not given)	120 ± 43
COc1ccc(C2CC(c3cccs3)=NN2C(=O)c2ccco2)cc1OC (stereo not given)	99.7 ± 26
